Test results: PubChem BioAssay AID1159580 (chemical genetic matrix, 2015)
Out of some 5,500 compounds screened, about 2,000 (36%) were called active. Not shown: some 18% with an inconclusive outcome. No stated cut-off is given here; in the data, active means normalized growth mostly below about 0.91 (no sharp cut-off); inconclusive means no clear call, values can overlap the other calls; inactive means mostly above about 0.92. Some of the results follow.

Experiment: chemical genetic growth profiling, strain panel (AID 1159580);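 further: tested at 20 µM; growth read once vehicle control cultures reached saturation at 30 °C; 1 = growth at the plate median or of vehicle wells; lower values mean less growth of the strain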
Settings: S. cerevisiae deletion strains, growth OD

Measured: normalized growth

COc1ccc(-c2cc(=O)c3c(O)cc(O[C@H]4O[C@H](CO[C@@H]5O[C@@H](C)[C@H](O)[C@@H](O)[C@H]5O)[C@@H](O)[C@H](O)[C@H]4O)cc3o2)cc1
inactive: locus YAL013W, strain DEP1, active compounds read low 1.01 | locus YAL021C, strain ccr4, active compounds read low 1 | locus YAL026C, strain drs2, active compounds read low 1.03 | locus YAL030W, strain snc1, active compounds read low 1 | locus YBL061C, strain skt5, active compounds read low 1 | locus YBR009C, strain hhf1, active compounds read low 1 | locus YBR021W, strain FUR4, active compounds read low 1 | locus YBR023C, strain chs3, active compounds read low 1.01 | locus YBR171W, strain sec66, active compounds read low 1.01 | locus YBR229C, strain ROT2, active compounds read low 1 | locus YBR231C, strain swc5, active compounds read low 1.01 | locus YBR279W, strain paf1, active compounds read low 1 | locus YCL011C, strain gbp2, active compounds read low 1 | locus YCL016C, strain dcc1, active compounds read low 0.989 | locus YCL029C, strain bik1, active compounds read low 1.02 | locus YCL061C, strain MRC1, active compounds read low 1.01 | locus YCL069W, strain vba3, active compounds read low 0.968 | locus YCR088W, strain abp1, active compounds read low 1.01 | locus YDL005C, strain med2, active compounds read low 1 | locus YDL035C, strain GPR1, active compounds read low 1 | locus YDL040C, strain nat1, active compounds read low 1.01 | locus YDL074C, strain BRE1, active compounds read low 1.03 | locus YDL101C, strain DUN1, active compounds read low 1.03 | locus YDL185W, strain tfp1, active compounds read low 1.02 | locus YDL192W, strain arf1, active compounds read low 1.02 | locus YDR001C, strain nth1, active compounds read low 0.998 | locus YDR069C, strain doa4, active compounds read low 1.01 | locus YDR101C, strain arx1, active compounds read low 1.01 | locus YDR137W, strain rgp1, active compounds read low 1.02 | locus YDR159W, strain sac3, active compounds read low 1.02 | locus YDR162C, strain NBP2, active compounds read low 1.01 | locus YDR195W, strain ref2 1 | locus YDR297W, strain sur2, active compounds read low 0.998 | locus YDR318W, strain mcm21, active compounds read low 1.01 | locus YDR334W, strain swr1, active compounds read low 1 | locus YDR335W, strain msn5, active compounds read low 0.992 | locus YDR388W, active compounds read low 1.02 | locus YDR392W, strain spt3, active compounds read low 1 | locus YDR502C, strain sam2, active compounds read low 1.02 | locus YEL003W, strain gim4, active compounds read low 1.01 | locus YEL037C, strain rad23, active compounds read low 1.01 | locus YEL061C, strain CIN8 (second series), active compounds read low 0.995 | locus YEL061C, strain CIN8, active compounds read low 1 | locus YER015W, strain faa2, active compounds read low 1 | locus YER016W, strain bim1, active compounds read low 1 | locus YER110C, active compounds read low 1.02 | locus YER111C, strain swi4, active compounds read low 1 | locus YER155C, strain BEM2 (second series), active compounds read low 1.02 | locus YER155C, strain BEM2, active compounds read low 1.01 | locus YER167W, strain BCK2, active compounds read low 1.02 | locus YFR010W, strain ubp6, active compounds read low 1.01 | locus YGL078C, strain dbp3, active compounds read low 1.01 | locus YGL086W, strain mad1, active compounds read low 1.03 | locus YGL167C, strain pmr1, active compounds read low 0.995 | locus YGL173C, strain kem1, active compounds read low 1.02 | locus YGL227W, strain vid30, active compounds read low 1.01 | locus YGL240W, strain doc1, active compounds read low 1.02 | locus YGL248W, strain PDE1, active compounds read low 1.01 | locus YGL253W, strain hxk2, active compounds read low 0.986 | locus YGR078C, strain PAC10, active compounds read low 1.03 | locus YGR135W, strain pre9, active compounds read low 1.01 | locus YGR229C, strain SMI1, active compounds read low 1.02 | locus YGR252W, strain gcn5, active compounds read low 1.04 | locus YHR013C, strain ard1, active compounds read low 1.01 | locus YHR027C, strain rpn1, active compounds read low 0.998 | locus YHR030C, strain SLT2, active compounds read low 0.992 | locus YHR079C, strain IRE1 (second series), active compounds read low 1.01 | locus YHR094C, strain hxt1, active compounds read low 1.01 | locus YHR129C, strain ARP1, active compounds read low 1.01 | locus YHR142W, strain chs7, active compounds read low 0.983 | locus YHR200W, strain rpn10, active compounds read low 1.02 | locus YIL066C, strain RNR3, active compounds read low 1.01 | locus YIL073C, strain SPO22, active compounds read low 1.08 | locus YIL125W, strain kgd1, active compounds read low 1.02 | locus YIR030C, strain dcg1, active compounds read low 1.02 | locus YJL092W, strain hpr5, active compounds read low 0.997 | locus YJL095W, strain BCK1 (second series), active compounds read low 1 | locus YJL095W, strain BCK1, active compounds read low 1.05 | locus YJL115W, strain asf1, active compounds read low 1 | locus YJL129C, strain trk1, active compounds read low 1.01 | locus YJL134W, strain LCB3, active compounds read low 0.994 | locus YJL154C, strain vps35, active compounds read low 0.999 | locus YJL164C, strain tpk1, active compounds read low 0.991 | locus YJL166W, strain qcr8, active compounds read low 1 | locus YJL168C, strain set2, active compounds read low 1.02 | locus YJL187C, strain SWE1 (second series), active compounds read low 1.03 | locus YJL187C, strain SWE1, active compounds read low 1.01 | locus YJR043C, strain POL32, active compounds read low 0.972 | locus YKL009W, strain mrt4, active compounds read low 1.04 | locus YKL068W, active compounds read low 1.01 | locus YKL085W, strain MDH1 (second series), active compounds read low 0.999 | locus YKL085W, strain MDH1, active compounds read low 0.999 | locus YKL160W, strain elf1, active compounds read low 0.999 | locus YKL190W, strain CNB1, active compounds read low 0.994 | locus YKR001C, strain vps1, active compounds read low 1.04 | locus YKR026C, strain gcn3, active compounds read low 1 | locus YKR091W, strain srl3, active compounds read low 1 | locus YLL001W, strain dnm1, active compounds read low 0.969 | locus YLL026W, active compounds read low 1 | locus YLL041C, strain sdh2, active compounds read low 1.01 | locus YLR027C, strain aat2, active compounds read low 0.981 | locus YLR039C, strain RIC1, active compounds read low 1.06 | locus YLR058C, strain SHM2, active compounds read low 1.01 | locus YLR102C, strain apc9, active compounds read low 1.02 | locus YLR221C, strain rsa3, active compounds read low 1.01 | locus YLR258W, strain gsy2, active compounds read low 0.991 | locus YLR262C, strain YPT6 (second series), active compounds read low 0.988 | locus YLR262C, strain YPT6, active compounds read low 1.1 | locus YLR268W, strain sec22, active compounds read low 1.05 | locus YLR320W, strain mms22, active compounds read low 1.03 | locus YLR330W, strain CHS5, active compounds read low 1 | locus YLR342W, strain FKS1 (second series), active compounds read low 1.01 | locus YLR342W, strain FKS1, active compounds read low 0.996 | locus YLR357W, strain rsc2, active compounds read low 0.996 | locus YLR370C, strain arc18, active compounds read low 1 | locus YLR371W, strain rom2, active compounds read low 1.02 | locus YLR384C, strain iki3, active compounds read low 0.99 | locus YLR418C, strain cdc73, active compounds read low 0.994 | locus YML016C, strain PPZ1, active compounds read low 1 | locus YML032C, strain rad52, active compounds read low 0.998 | locus YML120C, strain ndi1, active compounds read low 1 | locus YML124C, strain tub3, active compounds read low 1.02 | locus YMR058W, strain fet3, active compounds read low 1 | locus YMR078C, strain ctf18, active compounds read low 1.02 | locus YMR125W, strain sto1, active compounds read low 0.958 | locus YMR129W, active compounds read low 0.999 | locus YMR205C, strain PFK2, active compounds read low 1 | locus YMR223W, strain ubp8, active compounds read low 1.01 | locus YMR231W, strain pep5, active compounds read low 1 | locus YMR307W, strain GAS1, active compounds read low 1.03 | locus YNL067W, strain RPL9B, active compounds read low 1.04 | locus YNL071W, strain lat1, active compounds read low 1.01 | locus YNL128W, strain TEP1, active compounds read low 1.02 | locus YNL209W, strain ssb2, active compounds read low 0.991 | locus YNL233W, strain BNI4, active compounds read low 1.04 | locus YNL248C, strain rpa49, active compounds read low 1.02 | locus YNL250W, strain rad50, active compounds read low 1.02 | locus YNL271C, strain bni1, active compounds read low 1.02 | locus YNL298W, strain CLA4, active compounds read low 1.02 | locus YNL307C, strain MCK1, active compounds read low 1.02 | locus YNL322C, strain KRE1 (second series), active compounds read low 1 | locus YNL322C, strain KRE1, active compounds read low 1 | locus YNR049C, strain mso1, active compounds read low 0.991 | locus YNR052C, strain pop2, active compounds read low 1.02 | locus YOL006C, strain TOP1, active compounds read low 1.15 | locus YOL012C, strain htz1 1.14 | locus YOL147C, strain pex11, active compounds read low 1.01 | locus YOR001W, strain rrp6, active compounds read low 1.02 | locus YOR061W, strain CKA2, active compounds read low 1 | locus YOR069W, strain VPS5, active compounds read low 1.01 | locus YOR070C, strain gyp1, active compounds read low 1.02 | locus YOR080W, strain dia2, active compounds read low 0.998 | locus YOR083W, strain WHI5, active compounds read low 1.01 | locus YOR106W, strain vam3, active compounds read low 0.988 | locus YOR136W, strain idh2, active compounds read low 1.03 | locus YOR144C, strain elg1, active compounds read low 1.01 | locus YOR184W, strain ser1, active compounds read low 1.01 | locus YOR265W, strain rbl2, active compounds read low 0.998 | locus YOR270C, strain vph1, active compounds read low 1.02 | locus YOR290C, strain snf2, active compounds read low 0.985 | locus YOR316C, strain cot1, active compounds read low 1.01 | locus YPL051W, strain arl3, active compounds read low 1.01 | locus YPL078C, strain atp4, active compounds read low 1.02 | locus YPL106C, strain sse1, active compounds read low 1.01 | locus YPL240C, strain hsp82, active compounds read low 0.995 | locus YPL241C, strain CIN2, active compounds read low 0.993 | locus YPR119W, strain clb2, active compounds read low 1.02 | locus YPR141C, strain kar3, active compounds read low 1.01 | locus YPR163C, strain tif3, active compounds read low 1.02 | locus YPR167C, strain met16, active compounds read low 1.01 | strain wtn01, active compounds read low 1.04
